The full ranking holds about 33,000 sequences; the median of “E-score (-0.5 to 0.5)” is about -0.0034, and the highest 2% start at about 0.25. The sample holds the highest values, similar sequences and a random draw of the others, so the mix is not that of the screen.
biological target: T1, Yap3 (UniProt P38749); test: PBM E-score (8-mer binding enrichment) (E-score (-0.5 to 0.5)); higher = stronger / more preferred TF binding; settings: protein concentration: 100 nM; construct: GST-full length
T1 sequence: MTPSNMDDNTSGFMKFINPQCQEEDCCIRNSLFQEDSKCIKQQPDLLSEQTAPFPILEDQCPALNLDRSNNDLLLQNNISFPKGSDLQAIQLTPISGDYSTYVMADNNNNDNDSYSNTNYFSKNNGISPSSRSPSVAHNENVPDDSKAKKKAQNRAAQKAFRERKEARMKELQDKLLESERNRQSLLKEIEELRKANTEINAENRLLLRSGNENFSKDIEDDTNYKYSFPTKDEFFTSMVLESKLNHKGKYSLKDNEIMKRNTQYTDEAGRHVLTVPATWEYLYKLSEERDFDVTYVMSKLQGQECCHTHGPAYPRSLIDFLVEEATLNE
Method: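 Universal 'all 10-mer' protein binding microarrays (Agilent AMADID 015681) probed with GST-tagged S. cerevisiae TFs (full-length or DBD) made by in vitro transcription/translation (PURExpress), about 100-200 nM. Bound TF was detected with fluorescent anti-GST. Each ungapped 8-mer (which stands for itself and its reverse complement) is scored by the PBM enrichment score (E-score), a modified Wilcoxon-Mann-Whitney statistic from -0.5 to +0.5, computed with the Universal PBM Analysis Suite. Scale: above 0.35 generally sequence-specific binding.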

Sequence | PBM E-score
ATTTTACC | 0.297
AAACGAGT | 0.217
GAAACTAA | 0.00343
GCTGGCTA | -0.196
CTTTATGC | 0.109
AAAGAGAT | -0.0227
TAAAAAAA | 0.0893
AATGCAGT | 0.0696
ACAGATCC | 0.145
GTAATTGA | 0.115
ACGGAAAT | 0.323
GGAAAGCA | 0.018
GGACCGGA | -0.112
AATTGTTC | 0.257
ACGGAGGG | -0.139
CGTTGTGA | -0.0712
GTACAGAA | -0.00324
AGTGCGGC | -0.165
AATAGAAG | 0.0527
TCGCGCCA | -0.0451
TAACGGAA | 0.276
AAGACAAC | 0.267
ATTTCATC | 0.269
CGAGAGGC | -0.258
GGCGAAAA | 0.256

Sequence | PBM E-score
CCTAATCC | 0.0254
GCGATGAC | 0.0826
AATGTGAT | 0.232
GTGAGTAA | 0.154
GATAACCA | 0.161
GAAATTAC | 0.265
CAATATTA | 0.226
CAAACTAA | 0.25
GACTTACC | -0.11
ACAGACAA | 0.285
GAATCAAA | 0.0372
AAAATATT | 0.318
ATTTGATA | 0.273
AAGTATAA | 0.249
CGTAATTA | 0.335
CTTTGATC | -0.0556
ATGACTAC | 0.0437
ACTTGGGC | -0.119
AGTAATAT | 0.295
AGAAGGTG | 0.029
CATTAAGA | 0.0516
CCATATTA | 0.24
TGACATAA | 0.3
AGCAAAGC | 0.0118
GCGTGGCC | -0.3

Sequence | PBM E-score
AAACGGAT | 0.277
ACGTGCTC | -0.0391
AACAGAAA | 0.157
TATTAATA | 0.301
ATTAATAA | 0.405
ATTAGATA | 0.178
ATTACAAA | 0.37
ACTATTAT | 0.123
AACATACT | 0.012
GACATAAC | 0.22
AGCAACGC | -0.0123
CTAAGTCA | 0.024
CTACGTCA | -0.0902
CTATGGGC | -0.0642
AAGTGGGT | 0.0584
GAACCAAA | -0.0377
AACGGAAG | 0.2
TAAGACAA | 0.187
GCATAACA | 0.157
GATGTCCC | -0.134
GGCAATAA | 0.114
CCACCATC | -0.238
ACTATGTG | -0.0195
CTCTATCC | -0.00886
AACATAAT | 0.334

Sequence | PBM E-score
CAGTGAAC | 0.161
GCCGATCA | 0.00289
CTATAATA | 0.0592
TAATCAAA | 0.285
CTCCTTCC | -0.171
TAAATAGA | -0.0374
TAGTAAGA | 0.227
CATATTAG | 0.184
ACCAATTG | -0.0264
GCCTGCCC | -0.297
CATGTAAC | 0.0356
GGTATTTA | 0.104
CTTATTTC | 0.251
AATAAATA | 0.315
ACAAATAC | 0.293
CCTTACTA | 0.281
ATACGGAA | 0.185
AGAATTAG | 0.0612
CGTAATTC | 0.296
CAAAACGA | 0.133
ACCATCAC | 0.0126
GCATCATA | 0.193
AATTTGCG | 0.0563
GAGGACGC | -0.1
CCGGCCAG | -0.181

Sequence | PBM E-score
TAATATTA | 0.347
ATAACACG | 0.137
AGTTGTGC | 0.0195
AAAATTAT | 0.257
ACATAATG | 0.211
AGTAAATC | 0.159
AATAGTTA | 0.0935
CGGATGAC | 0.0307
CCTATTAC | 0.176
AAGCTTTG | 0.0373
TAAAGATA | 0.254
ATTTTCAC | 0.174
ATATACTC | 0.126
GTCTTGAA | 0.0256
GTCAAAGA | -0.0517
ACGTCTCT | -0.138
ACAGAGAT | 0.0805
ATTTTTTG | 0.226
GCTTCCCC | -0.346
CTAATAAA | 0.178
ATACTAGC | 0.0285
CCAAGAAA | -0.00981
GTTATTGA | 0.117
TTTATAAA | 0.277
CAACGATA | 0.0838

Sequence | PBM E-score
ACTCTACC | 0.0336
CCCACCAA | 0.0694
TATTTCGA | 0.293
AATATCAC | 0.222
ATTTATAG | 0.206
AATTACCC | 0.107
CAAAAACG | 0.136
GGTTATTA | 0.158
CCTAAGCG | -0.033
ACAAATAT | 0.274
GGCGACAA | -0.181
GAGCCACA | -0.104
AAGGTTCC | -0.0546
CGTCCTTC | 0.0406
CTTGGTAA | 0.101
CATAATAA | 0.105
TAAAAACA | 0.246
CTATAAGA | 0.182
ATACAAGG | 0.145
AAGTATGA | 0.0367
TACATGTA | 0.255
AGCCAACG | 0.0109
AAGAGCCG | -0.0966
CTCGTAAC | 0.177
GATTACAA | 0.154

Sequence | PBM E-score
CAATATTG | 0.213
CTACGCGC | -0.0286
CGGCTGTA | -0.147
ACTGCCAG | -0.0114
AGAGTTAG | -0.0808
AGTTGATC | 0.0597
ATGGTATG | 0.00998
AAATTCGG | 0.153
AATGAGTA | 0.33
CCTGGATA | -0.231
ACGCGCTA | 0.0658
GATCAACA | -0.0544
GCATTGTA | -0.0355
AGTAATTA | 0.307
GATAATTA | 0.251
TCGTAGAA | -0.0144
ATAGATTG | 0.119
ATATCAAC | 0.166
ATCAGTAG | 0.0393
ATAAATTG | 0.312
CAATTTCC | 0.0859
AGCAAACT | 0.158
GTAAATTA | 0.223
GTATTAGA | 0.217
ACCTCTCC | -0.165

Sequence | PBM E-score
CTATGATA | 0.0744
AATCCCGG | -0.139
ATAATAAA | 0.277
TGTATAAA | 0.211
GAGTAATA | 0.273
AGAATTTG | 0.107
GCTAATGA | 0.0606
CTTATTCA | 0.106
ACTCGCAC | -0.0984
CTGAGACA | -0.0945
TAACTAAA | 0.165
ACCCAAAC | 0.0961
ATTGTTAG | 0.153
ACCACTGC | -0.048
GTTGCATA | -0.0298
ATCAATAC | 0.11
GACAACAC | 0.00619
GATACTGA | 0.0116
AGAGCCAG | -0.175
ATGGGTAG | -0.0623
CGTAATCC | 0.285
ACTCACCA | -0.0571
CTACTACA | 0.225
AAACGGAA | 0.263
CGATTAGC | -0.102

Sequence | PBM E-score
AAGCCAGC | -0.0187
ATTACACC | 0.215
ACATCGAT | 0.0921
TACGAAAA | 0.144
ACTGGTAA | 0.184
CACGGATA | 0.291
ATAAATAG | 0.195
GCGGCCTA | -0.0845
CGCCACCA | -0.25
AGTTAATA | 0.264
CCCGACCG | -0.3
GTGATCGA | 0.282
TAGCAACA | 0.114
AAGTTATG | 0.256
TAATTTCA | 0.309
CCCTGTCC | -0.276
CTACATTA | 0.11
ATTTCATG | -0.0106
AGTTGTGG | 0.271
CGACCGCG | -0.129
AGCGAGAA | -0.0207
ACATGTTG | 0.13
ATCGGGCG | -0.21
ATTAATAG | 0.228
CTGATCGA | -0.239

Reference: the supplement of paper PMC3334620
